{
  "source": "the supplement of paper PMC8728848",
  "assay_in_all_cases": "glycan array binding signal (z-score within array); higher = stronger binding",
  "conditions_in_all_cases": "glycan notation: IUPAC condensed, linker removed",
  "key": {"Fuc(a1-2)Gal(b1-3)GalNAc": {"target": "Fuc(a1-2)Gal(b1-3)GalNAc", "method_in_brief": "(§1)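 Arrays were curated from the Consortium for Functional Glycomics database, 3228 in total, and kept only where the protein sequence was available. Binding is expressed as a within-array Z-score. This score was averaged across arrays of the same protein sequence at different concentrations or buffers and across linkers, and negative values can be read as non-binding.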"}, "[1]": {"target": "Fuc(a1-2)Gal(b1-3)GalNAc(b1-4)[Neu5Ac(a2-3)]Gal(b1-4)Glc", "method_in_brief": "as §1"}, "Fuc(a1-2)Gal(b1-4)Glc": {"target": "Fuc(a1-2)Gal(b1-4)Glc", "method_in_brief": "as §1"}, "[2]": {"target": "Fuc(a1-2)Gal(b1-4)[Fuc(a1-3)]GlcNAc(b1-3)Gal(b1-4)[Fuc(a1-3)]GlcNAc(b1-3)Gal(b1-4)[Fuc(a1-3)]GlcNAc", "method_in_brief": "as §1"}, "[3]": {"target": "Fuc(a1-2)Gal6S(b1-3)GlcNAc6S", "method_in_brief": "as §1"}, "[4]": {"target": "Fuc(a1-2)[Gal(a1-3)]Gal(b1-3)GlcNAc", "method_in_brief": "as §1"}, "[5]": {"target": "Fuc(a1-2)[Gal(a1-3)]Gal(b1-3)GlcNAc(b1-2)Man(a1-3)[Fuc(a1-2)[Gal(a1-3)]Gal(b1-3)GlcNAc(b1-2)Man(a1-6)]Man(b1-4)GlcNAc(b1-4)[Fuc(a1-6)]GlcNAc", "method_in_brief": "as §1"}, "[6]": {"target": "Fuc(a1-2)[Gal(a1-3)]Gal(b1-4)GlcNAc(b1-2)Man(a1-3)[Fuc(a1-2)[Gal(a1-3)]Gal(b1-4)GlcNAc(b1-2)Man(a1-6)]Man(b1-4)GlcNAc(b1-4)GlcNAc", "method_in_brief": "as §1"}, "[7]": {"target": "Fuc(a1-2)[GalNAc(a1-3)]Gal(b1-3)GlcNAc(b1-2)Man(a1-3)[Fuc(a1-2)[GalNAc(a1-3)]Gal(b1-3)GlcNAc(b1-2)Man(a1-6)]Man(b1-4)GlcNAc(b1-4)[Fuc(a1-6)]GlcNAc", "method_in_brief": "as §1"}, "[8]": {"target": "Fuc(a1-2)[GalNAc(a1-3)]Gal(b1-3)GlcNAc(b1-6)GalNAc", "method_in_brief": "as §1"}, "[9]": {"target": "Gal(a1-3)[Gal(a1-4)]Gal(b1-4)GlcNAc", "method_in_brief": "as §1"}, "[10]": {"target": "Gal(a1-4)Gal(b1-3)GlcNAc(b1-2)Man(a1-3)[Gal(a1-4)Gal(b1-3)GlcNAc(b1-2)Man(a1-6)]Man(b1-4)GlcNAc(b1-4)GlcNAc", "method_in_brief": "as §1"}, "Gal(b1-3)Gal(b1-4)GlcNAc": {"target": "Gal(b1-3)Gal(b1-4)GlcNAc", "method_in_brief": "as §1"}, "[11]": {"target": "Gal(b1-3)GlcNAc(b1-2)Man(a1-3)[Gal(b1-3)GlcNAc(b1-2)Man(a1-6)]Man(b1-4)GlcNAc(b1-4)GlcNAc", "method_in_brief": "as §1"}, "[12]": {"target": "Gal(b1-3)GlcNAc(b1-3)Gal(b1-4)[Fuc(a1-3)]GlcNAc", "method_in_brief": "as §1"}, "[13]": {"target": "Gal(b1-3)GlcNAc(b1-6)[Gal(b1-3)]GalNAc", "method_in_brief": "as §1"}, "[14]": {"target": "Gal(b1-4)GlcNAc(b1-2)Man(a1-3)[Gal(b1-4)GlcNAc(b1-2)Man(a1-6)]Man(b1-4)GlcNAc(b1-4)[Fuc(a1-6)]GlcNAc", "method_in_brief": "as §1"}, "[15]": {"target": "Gal(b1-4)GlcNAc(b1-2)Man(a1-3)[Gal(b1-4)GlcNAc(b1-2)Man(a1-6)][Gal(b1-4)GlcNAc(b1-4)]Man(b1-4)GlcNAc(b1-4)[Fuc(a1-6)]GlcNAc", "method_in_brief": "as §1"}, "[16]": {"target": "Gal(b1-4)GlcNAc(b1-2)Man(a1-3)[Gal(b1-4)GlcNAc(b1-2)Man(a1-6)][GlcNAc(b1-4)]Man(b1-4)GlcNAc(b1-4)[Fuc(a1-6)]GlcNAc", "method_in_brief": "as §1"}, "[17]": {"target": "Gal(b1-4)GlcNAc(b1-3)Gal(b1-4)GlcNAc(b1-2)Man(a1-3)[Gal(b1-4)GlcNAc(b1-3)Gal(b1-4)GlcNAc(b1-2)Man(a1-6)]Man(b1-4)GlcNAc(b1-4)[Fuc(a1-6)]GlcNAc", "method_in_brief": "as §1"}, "[18]": {"target": "Gal(b1-4)GlcNAc(b1-3)Gal(b1-4)GlcNAc(b1-3)Gal(b1-4)GlcNAc(b1-2)Man(a1-3)[Gal(b1-4)GlcNAc(b1-3)Gal(b1-4)GlcNAc(b1-3)Gal(b1-4)GlcNAc(b1-2)Man(a1-6)]Man(b1-4)GlcNAc(b1-4)GlcNAc", "method_in_brief": "as §1"}, "[19]": {"target": "Gal(b1-4)GlcNAc(b1-3)Gal(b1-4)GlcNAc(b1-3)Gal(b1-4)GlcNAc(b1-2)[Gal(b1-4)GlcNAc(b1-3)Gal(b1-4)GlcNAc(b1-3)Gal(b1-4)GlcNAc(b1-6)]Man(a1-6)[Gal(b1-4)GlcNAc(b1-3)Gal(b1-4)GlcNAc(b1-3)Gal(b1-4)GlcNAc(b1-2)Man(a1-3)]Man(b1-4)GlcNAc(b1-4)[Fuc(a1-6)]GlcNAc", "method_in_brief": "as §1"}, "[20]": {"target": "Gal(b1-4)GlcNAc(b1-3)Gal(b1-4)GlcNAc(b1-3)Gal(b1-4)GlcNAc(b1-3)Gal(b1-4)GlcNAc(b1-2)Man(a1-3)[Gal(b1-4)GlcNAc(b1-3)Gal(b1-4)GlcNAc(b1-3)Gal(b1-4)GlcNAc(b1-3)Gal(b1-4)GlcNAc(b1-2)Man(a1-6)]Man(b1-4)GlcNAc(b1-4)GlcNAc", "method_in_brief": "as §1"}, "[21]": {"target": "Gal(b1-4)GlcNAc(b1-3)Gal(b1-4)GlcNAc(b1-3)Gal(b1-4)GlcNAc(b1-3)Gal(b1-4)GlcNAc(b1-3)Gal(b1-4)GlcNAc(b1-2)Man(a1-3)[Gal(b1-4)GlcNAc(b1-3)Gal(b1-4)GlcNAc(b1-3)Gal(b1-4)GlcNAc(b1-3)Gal(b1-4)GlcNAc(b1-3)Gal(b1-4)GlcNAc(b1-2)Man(a1-6)]Man(b1-4)GlcNAc(b1-4)GlcNAc", "method_in_brief": "as §1"}, "[22]": {"target": "Gal3S(b1-4)[Fuc(a1-3)]GlcNAc6S", "method_in_brief": "as §1"}, "Gal3S6S(b1-4)GlcNAc": {"target": "Gal3S6S(b1-4)GlcNAc", "method_in_brief": "as §1"}, "[23]": {"target": "Glc(a1-6)Glc(a1-6)Glc(a1-6)Glc", "method_in_brief": "as §1"}},
  "note": "The sample as a whole holds a higher share of the strongest signals than the screen did.",
  "data": [
    {"binder": "PX14343G-pdi-535-24-535 (Parabacteroides distasonis) (protein) LDTVPKDQLAPSTTWQTEADAKGFIVGCYKDLLDGNTLLYLDCGSDIGYNNFPWEGFRPWGDGSLSSSNPGQILYDYKSIRKANTFLENVDKVTFSSDAVKANYVAQAKAIRAYKYFLMNWWYGGVPIISSYSSADEAKVERNTEQEVRDYIAKDLDEALAGIAEAPEARGYIAKGAVLAIKMREALYYGDWQKAKDAAKAIIDLKQYELDPDYTNLFKVSGVDSKEIILADQNIETLDGLGTIGQMYNNVDQGWSSIVPTQNLVDMYEMSDGLTKEESKTYDAKHPFANRDPRMAMTILYPGRDWRGDVLNTLDEKLQDGTVNKNFPTYTDNASKSALTWAKYLDPMDQYGDVWSSGACPIVFRYAEVLLTYAEAANELSGPSDEIYGYLNQIRQRVGMGEVDKAKYGTKDKLRELIRRERTVELAGEGLRRADIVRWQEDGKMLAEKVMNGDLLRVTGTINYGESEPTKRAEITGTAVIETRQFSSRNRYLPIPQTSMDKNPNLKQNPGY", "values": [
      {"measurement": "glycan array binding signal (z-score)", "setting": "Fuc(a1-2)Gal(b1-3)GalNAc", "result": -1.05},
      {"measurement": "glycan array binding signal (z-score)", "setting": "[1]", "result": -0.439},
      {"measurement": "glycan array binding signal (z-score)", "setting": "Fuc(a1-2)Gal(b1-4)Glc", "result": -0.597},
      {"measurement": "glycan array binding signal (z-score)", "setting": "[2]", "result": -0.34},
      {"measurement": "glycan array binding signal (z-score)", "setting": "[3]", "result": 0.336},
      {"measurement": "glycan array binding signal (z-score)", "setting": "[4]", "result": 0.064},
      {"measurement": "glycan array binding signal (z-score)", "setting": "[5]", "result": -0.242},
      {"measurement": "glycan array binding signal (z-score)", "setting": "[6]", "result": 2.43},
      {"measurement": "glycan array binding signal (z-score)", "setting": "[7]", "result": -1.2},
      {"measurement": "glycan array binding signal (z-score)", "setting": "[8]", "result": -0.366},
      {"measurement": "glycan array binding signal (z-score)", "setting": "[9]", "result": 2.67},
      {"measurement": "glycan array binding signal (z-score)", "setting": "[10]", "result": -0.566},
      {"measurement": "glycan array binding signal (z-score)", "setting": "Gal(b1-3)Gal(b1-4)GlcNAc", "result": 0.673},
      {"measurement": "glycan array binding signal (z-score)", "setting": "[11]", "result": 0.51},
      {"measurement": "glycan array binding signal (z-score)", "setting": "[12]", "result": -0.53},
      {"measurement": "glycan array binding signal (z-score)", "setting": "[13]", "result": 0.402},
      {"measurement": "glycan array binding signal (z-score)", "setting": "[14]", "result": -0.363},
      {"measurement": "glycan array binding signal (z-score)", "setting": "[15]", "result": -0.426},
      {"measurement": "glycan array binding signal (z-score)", "setting": "[16]", "result": -0.515},
      {"measurement": "glycan array binding signal (z-score)", "setting": "[17]", "result": 2.06},
      {"measurement": "glycan array binding signal (z-score)", "setting": "[18]", "result": 1.65},
      {"measurement": "glycan array binding signal (z-score)", "setting": "[19]", "result": 3.07},
      {"measurement": "glycan array binding signal (z-score)", "setting": "[20]", "result": 0.004},
      {"measurement": "glycan array binding signal (z-score)", "setting": "[21]", "result": 2.76},
      {"measurement": "glycan array binding signal (z-score)", "setting": "[22]", "result": 2.01},
      {"measurement": "glycan array binding signal (z-score)", "setting": "Gal3S6S(b1-4)GlcNAc", "result": 0.193},
      {"measurement": "glycan array binding signal (z-score)", "setting": "[23]", "result": 0.739}
    ]}
  ]
}
